Screening results deposited in PubChem by Broad Institute.
NSD2 inh: blocks human histone methyltransferase NSD2 | 0.54% of 310,000 active | inhibition, % at 12.5 µM | O96028 | NSD2 peptide methylation, AlphaScreen, 120 min
Target sequence (O96028 whole entry, looked up): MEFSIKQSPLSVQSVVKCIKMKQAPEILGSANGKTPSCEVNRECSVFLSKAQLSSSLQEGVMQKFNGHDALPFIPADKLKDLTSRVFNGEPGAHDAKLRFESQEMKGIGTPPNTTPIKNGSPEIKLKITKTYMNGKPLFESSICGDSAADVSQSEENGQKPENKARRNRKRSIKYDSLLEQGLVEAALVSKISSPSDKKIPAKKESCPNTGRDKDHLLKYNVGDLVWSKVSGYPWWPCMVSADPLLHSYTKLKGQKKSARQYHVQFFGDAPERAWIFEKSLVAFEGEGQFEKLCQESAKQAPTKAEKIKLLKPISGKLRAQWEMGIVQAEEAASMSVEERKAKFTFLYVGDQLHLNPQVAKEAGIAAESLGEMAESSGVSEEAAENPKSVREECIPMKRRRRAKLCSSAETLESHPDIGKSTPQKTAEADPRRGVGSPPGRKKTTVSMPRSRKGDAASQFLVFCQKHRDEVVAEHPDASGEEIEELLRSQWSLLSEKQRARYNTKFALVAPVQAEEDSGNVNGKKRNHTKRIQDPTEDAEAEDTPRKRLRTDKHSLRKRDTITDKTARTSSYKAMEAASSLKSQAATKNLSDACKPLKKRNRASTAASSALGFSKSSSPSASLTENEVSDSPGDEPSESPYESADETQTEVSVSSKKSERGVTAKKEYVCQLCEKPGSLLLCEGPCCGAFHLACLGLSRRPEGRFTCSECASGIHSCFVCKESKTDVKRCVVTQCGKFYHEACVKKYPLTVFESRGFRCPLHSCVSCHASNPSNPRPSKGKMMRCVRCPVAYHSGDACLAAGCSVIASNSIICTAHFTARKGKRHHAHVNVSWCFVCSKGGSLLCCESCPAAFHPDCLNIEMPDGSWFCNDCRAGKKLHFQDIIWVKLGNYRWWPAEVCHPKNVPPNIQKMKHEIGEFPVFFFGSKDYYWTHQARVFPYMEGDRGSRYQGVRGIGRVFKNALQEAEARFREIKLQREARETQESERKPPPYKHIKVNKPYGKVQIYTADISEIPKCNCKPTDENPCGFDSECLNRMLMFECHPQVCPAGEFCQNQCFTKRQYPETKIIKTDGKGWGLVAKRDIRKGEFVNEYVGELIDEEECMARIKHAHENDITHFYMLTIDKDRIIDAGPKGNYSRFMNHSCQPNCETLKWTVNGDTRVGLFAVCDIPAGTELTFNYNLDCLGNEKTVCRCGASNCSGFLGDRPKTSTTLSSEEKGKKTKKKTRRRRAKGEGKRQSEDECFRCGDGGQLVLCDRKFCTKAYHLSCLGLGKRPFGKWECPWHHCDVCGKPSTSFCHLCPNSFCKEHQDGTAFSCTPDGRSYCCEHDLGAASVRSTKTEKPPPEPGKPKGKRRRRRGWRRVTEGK
Dyrk1A ADPGlo: Dyrk1A (rat) kinase inhibition. Q63470. ADP-Glo luminescence, NFATc1 peptide. inhibition, % at 12.5 µM. 0.43% of 310,000 active. AID 504441;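 note: plate controls were vehicle with enzyme for no effect and no enzyme for full effect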
miR122 inh: miR-122 inhibition in Huh7 cells; Huh7 miR-122 Renilla luciferase sensor, 48 h; neutral wells = 0, positive control = 100; activation (reporter increase), % at 12.5 µM; 0.3% of 340,000 active;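 active = mean replicate activation score at least 90 and every replicate individually at or above 90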;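 note: higher luciferase means less miR-122 activity so hits act as miR-122 inhibitors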
GSIS activator: GLuc luminescence reporter in INS-1E cells, primary screen for activators of glucose-dependent secretion of insulin. 0.61% of 370,000 active. INS-1E GLuc reporter insulin secretion, 2-3 h. activation, % at 16.6 µM;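 active = lowest replicate activation of at least 40%, so every replicate reaches that level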;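 note: 0% = median of neutral control wells and 100% = median of IBMX positive control wells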
MITF act: activators of MITF-driven TRPM1 promoter activity in SK-MEL-5 cells; AID 588334; activation, % at 12.5 µM; 0.75% of 300,000 active; SK-MEL-5 TRPM1-promoter luciferase, 24 h; % of positive control, neutral wells = 0;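 active = mean activation of at least 80% with every replicate also reaching 80%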;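 note: 0% = neutral control wells and 100% = parthenolide positive control wells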
Wnt act: Wnt/beta-catenin pathway activation. Wnt/beta-catenin reporter cell assay, activator, plate reader. activation, % at 9.35 µM. 1.2% of 300,000 active; in the data active = activation above about 30%, passing the limit was not always enough;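 note: 0% = neutral control wells and 100% = positive control wells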
* = called active by the depositor; . = no result shown; [ ] = dose if it differs, or a comment. The list is not random: actives were taken first. Their share in the collection is about 2.4%. Cut-off read from the data, not from the text of the source, unless noted: active = inhibition above about 50%; inactive = the rest.

SMILES | NSD2 inh | Dyrk1A ADPGlo | miR122 inh | GSIS activator | MITF act | Wnt act
Cc1ccc(C2CCN(C(=O)Nc3ccc(F)cc3)C2)cc1 (stereo not drawn) | -3 | -2 | -1 | -29 | 95* | -1
COc1ccc(-n2nnnc2SCC(=O)c2ccc(O)c(O)c2)cc1 | -1 | -6 | 3 | . | -3 | .
O=C1/C(=C\c2cccc(O)c2O)SC(=S)N1Cc1ccccc1 | 52* | 3 | . | . | . | 4
CCCc1cc(-c2[nH]ncc2-c2ccc3c(c2)OCCCO3)c(O)cc1O | 2 | 58* | -18 | . | -14 | .
COCC(=O)N(C)C[C@@H]1Oc2cc(-c3ccncc3)ccc2S(=O)(=O)N([C@H](C)CO)C[C@@H]1C | . | . | 3[16.7 µM] | 9 | . | .
C[C@@H]1CN([C@@H](C)CO)C(=O)c2cccc(NC(=O)c3cnccn3)c2O[C@@H]1CN(C)Cc1ccc(C(=O)Nc2ccccc2N)cc1 | . | . | 129*[16.7 µM] | 17 | . | .
c1ccc(-c2nc3ccccc3[nH]2)nc1 | -9 | 3 | -1 | 6 | 64 | 20
Cc1ccc(NC(=O)C2CCCN(C(=O)Nc3ccc(F)cc3)C2)cc1 (stereo not drawn) | 5 | -5 | -4 | -14 | -8 | -2
CCCC(=O)N1CC2(C1)CN(C(=O)C1CCCCC1)[C@H](CO)c1[nH]c3cc(OC)ccc3c12 | . | . | . | -7 | . | .
COc1ccccc1/C=C/C(=O)/C=C/c1ccccc1O | 1 | -3 | 126* | 19 | -66 | -18
O=C(Nc1nc2ccc(S(=O)(=O)N3CCCCC3)cc2s1)c1cccnc1 | -3 | -10 | 2 | 36 | -4 | -11
O=C(O)Cn1nnc2ccccc21 | -4 | -6 | . | 29 | 8 | 2
COCC(=O)N1CC2(C1)CN(S(C)(=O)=O)[C@@H](CO)c1[nH]c3cc(OC)ccc3c12 | . | . | . | 22 | . | .
COc1ccc(NS(=O)(=O)c2ccc3ccccc3c2)c2ncccc12 | 1 | -5 | 104* | 8 | -28 | -5
O=C(Nc1ccc(Br)cn1)c1ccc(Br)s1 | -1 | 9 | 22 | 4 | 21 | 38*
CN(C)S(=O)(=O)n1cc(/C=C(\NC(=O)c2ccccc2Cl)C(=O)NCCCn2ccnc2)c2ccccc21 | -2 | . | 125* | -17 | 14 | 1
COc1ccc(C(=O)CCNc2cccc(Cl)c2)cc1 | 44 | 5 | -12 | -3 | 74 | 69*
CCOC(=O)C1CCN(C2=C(NS(=O)(=O)c3ccc(Cl)cc3)C(=O)c3ccccc3C2=O)CC1 | 67* | -3 | 1 | -11 | -9 | -2
O=C(Cn1nc(-c2ccccc2)c2ccccc2c1=O)Nc1ccc(O)cc1 | 11 | -1 | -2 | 28 | 4 | 0
O=C(Nc1ccc(Br)cn1)c1ccc(Cl)s1 | -4 | 7 | 24 | -5 | 44 | 35*
CC1(C)CC(=O)C=C(c2ccccc2-c2ccc(S(C)(=O)=O)cc2)C1=O | . | . | -4 | 49* | . | -2
N#Cc1ccc(C(=O)N2CCCCC2c2cc(C(=O)Nc3cccc(C#N)c3)no2)cc1 (stereo not drawn) | 1 | . | -8 | . | . | 36*
C[C@H](CO)N1C[C@H](C)[C@@H](CN(C)Cc2ccc(Oc3ccccc3)cc2)Oc2ccc(NC(=O)Nc3ccc(C(F)(F)F)cc3)cc2CC1=O | . | . | -23[16.7 µM] | 11 | . | .
N/N=C(/Cc1nc2ccccc2[nH]1)c1ccc([N+](=O)[O-])cc1 | 3 | -2 | . | -1 | 25 | 38*
CC1CCN(C(=O)CSc2nnc(-c3ccccc3F)o2)CC1 | -1 | 1 | 1 | 63* | 11 | 2
SMILES | NSD2 inh | Dyrk1A ADPGlo | miR122 inh | GSIS activator | MITF act | Wnt act
Nc1[nH]n(-c2ccccc2)c(=O)c1N=Nc1ccc2c(c1)OCO2 | 11 | -9 | -3 | . | 77 | 58*
Cc1ccc(/C=C2/CCc3c([nH]c4ccccc34)C2=O)cc1 | -2 | -4 | 42 | . | 100* | 54*
O=C(C[C@@H]1CC[C@@H](NC(=O)c2ccncc2)[C@H](CO)O1)NCC1CCCCC1 | . | . | 3[16.7 µM] | 11 | . | .
C[C@@H]1CN([C@H](C)CO)C(=O)c2cc(C#CC(C)(C)O)cnc2O[C@H]1CN(C)C(=O)C1CCOCC1 | . | . | -6[16.7 µM] | 5 | . | .
c1ccc(CCCNc2ncnc3nc[nH]c23)cc1 | . | 11 | -11 | -2 | . | 2
CC(=O)c1ccc(NS(=O)(=O)c2c(C)cc(C)cc2C)cc1 | -5 | 0 | 152* | 5 | 22 | -2
O=C(Nc1ccc(N2CCOCC2)c(Cl)c1)c1ccc(F)cc1 | -1 | -1 | 7 | -1 | 122* | 16
Cc1ccc(CCC(=O)Nc2ccccc2F)s1 | -3 | 0 | -4 | 11 | 61 | 62*
CC(C)Cc1nc2sc3c(=O)n(N)cnc3c2c2c1COC(C)(C)C2 | 1 | -1 | -25 | 6 | 9 | .
O=c1[nH]c2cc3c(cc2cc1CN(Cc1ccccc1)Cc1nnnn1Cc1ccco1)OCCO3 | 22 | 11 | -19 | . | 17 | .
COc1ccc(OC2C(=O)N(Cc3ccc(F)cc3)C2c2cc(OC)c(OC)c(OC)c2)cc1 (stereo not drawn) | -2 | -6 | . | 4 | 10 | -2
O=Cc1ccc(OCC(=O)N2CCc3ccccc32)c(Br)c1 | 1 | -1 | -6 | 13 | 72 | 21
COc1ccc(NC(C)=O)cc1S(=O)(=O)Nc1ccccc1C(=O)NCCc1ccccc1 | . | -8 | . | 0 | 99* | 19
COc1ccc2cc3cc(C(=O)NCCc4ccc(OC)c(OC)c4)oc3nc2c1 | -4 | 9 | -3 | . | -63 | -1
Nc1nn2cc(-c3ccc(Br)cc3)nc2c2ccccc12 | -2 | -1 | 5 | 8 | 55 | 44*
CCC(=O)Nc1ccccc1C(=O)OCC(=O)c1ccc2ccccc2c1 | . | 6 | -7 | . | 8 | 50*
CCc1nonc1NC(=O)c1oc2ccc(C)cc2c1C | 1 | 4 | . | -1 | 64 | 15
CO[C@@H]1CN(C)C(=O)c2ccc(NC(=O)c3ccccc3F)cc2OC[C@H](C)N(CC2CC2)C[C@@H]1C | . | . | 22[16.7 µM] | 10 | . | .
Cc1cc(C(=O)COC(=O)c2ccc(Br)o2)c(C)n1C | 4 | . | -2 | 8 | 111* | 17
CCC(=O)N1CC2(CCN(Cc3ccc(Cl)cc3)CC2)c2c([nH]c3cc(OC)ccc23)[C@H]1CO | . | . | . | -7 | . | .
COc1cc(/C=N/N2CCN(C3c4ccccc4-c4ccccc43)CC2)cc(OC)c1O | 0 | -6 | . | -8 | -3 | .
O=[N+]([O-])c1cccc(/C=C/c2nc[nH]c2[N+](=O)[O-])c1 | 0 | 5 | -2 | 40* | 1 | 8
CN(C)c1ccc(C#Cc2ccc3cc(CCO)oc(=O)c3c2)cc1 | . | 1 | -4 | . | 128* | .
